Results: the supplement of paper PMC10849652
Of roughly 8,800 targets only a part is listed; those with a hit were picked by preference. About 0.5% of all pairs of compound and target were hits.

Legend:
Experiment in all cases: log2 fold change, soluble protein after heating vs DMSO (PISA); higher = thermal stabilisation; K562 lysate, 10 uM; active = over 0.2 and 3.5 SD of the protein, either way, in both replicates (recomputed)
[1] = compound: C1=CC=C(C=C1)[C@H](COC2=CC3=C(C=C2)NC(=O)N3)NC(=O)C4=CC=CN(C4=O)CC5=CC(=C(C=C5)F)F
How it was run: (§1)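 K562 pellets were dounce-homogenised in PBS pH 7.4 containing 1 mM MgCl2, and the crude extract, at 1 mg/mL protein, was exposed to 10 μM compound for 30 min. Aliquots were heated for 3 min across 48°C-58°C, pooled, brought to 0.5% NP-40 at 4°C and spun at 21,000xg for 90 min, with the supernatant taken as soluble protein. TMTpro 16plex LC-MS/MS with equalised channel sums quantified that protein. Values are log-two fold changes in thermal stability relative to solvent controls, taken from duplicates.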

[2] = compound: CC1=C(SC2=C1C(=N[C@H](C3=NN=C(N32)C)CC(=O)N)C4=CC=C(C=C4)Cl)C
How it was run: as §1

[3] = compound: CC1=C2C(=CC=C1)N=C(N(C2=O)C3=CC=CC=C3C)CN4C=NC5=C(N=CN=C54)N
How it was run: as §1

[4] = compound: Cc1sc2c(c1C)C(c1ccc(Cl)cc1)=N[C@@H](CC(=O)OC(C)(C)C)c1nnc(C)n1-2
How it was run: as §1

[5] = compound: c1ccc([C@@H]2C[C@H]2NC2CCNCC2)cc1
How it was run: as §1

Measured: log2 fold change

DNAJC1 (UniProt Q96KC8)
Chain of UniProt Q96KC8 (Q96KC8 whole entry, looked up): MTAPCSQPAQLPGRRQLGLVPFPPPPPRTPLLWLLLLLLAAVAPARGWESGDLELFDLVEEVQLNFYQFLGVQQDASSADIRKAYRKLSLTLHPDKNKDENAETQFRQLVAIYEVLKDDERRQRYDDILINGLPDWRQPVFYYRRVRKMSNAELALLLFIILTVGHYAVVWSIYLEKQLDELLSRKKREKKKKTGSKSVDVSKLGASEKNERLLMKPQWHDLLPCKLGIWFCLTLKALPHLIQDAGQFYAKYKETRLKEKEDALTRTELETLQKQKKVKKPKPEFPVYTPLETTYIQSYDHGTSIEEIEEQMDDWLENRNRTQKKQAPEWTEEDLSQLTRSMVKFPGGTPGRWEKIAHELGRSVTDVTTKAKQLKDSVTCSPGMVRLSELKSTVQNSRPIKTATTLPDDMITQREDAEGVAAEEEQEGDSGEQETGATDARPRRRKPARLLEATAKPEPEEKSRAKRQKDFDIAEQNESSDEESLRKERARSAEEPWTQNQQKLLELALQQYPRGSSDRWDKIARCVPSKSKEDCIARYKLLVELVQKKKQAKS
inactive: [1] -0.113 | [2] -0.021 | [3] 0.039 | [4] -0.011 | [5] 0.021

CSNK1G3 (UniProt Q9Y6M4)
inactive: [1] -0.041 | [2] 0.017 | [3] -0.013 | [4] 0.006 | [5] -0.03

DDX20 (UniProt Q9UHI6)
inactive: [1] -0.008 | [2] -0.064 | [3] -0.006 | [4] 0.027 | [5] 0.077

DHRS11 (UniProt Q6UWP2)
inactive: [1] -0.004 | [2] 0.012 | [3] 0.018 | [4] 0.013 | [5] 0.014

COPZ1 isoform 4 (UniProt P61923)
Chain of UniProt P61923 (P61923 whole entry, looked up): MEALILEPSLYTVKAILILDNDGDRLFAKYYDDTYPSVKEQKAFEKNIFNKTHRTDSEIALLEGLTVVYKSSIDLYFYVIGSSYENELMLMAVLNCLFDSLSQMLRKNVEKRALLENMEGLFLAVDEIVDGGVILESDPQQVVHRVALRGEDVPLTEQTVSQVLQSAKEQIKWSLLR
inactive: [1] -0.101 | [2] -0.04 | [3] 0.06 | [4] 0.057 | [5] 0.096

DOK1 (UniProt Q99704)
Chain of UniProt Q99704 (Q99704 whole entry, looked up): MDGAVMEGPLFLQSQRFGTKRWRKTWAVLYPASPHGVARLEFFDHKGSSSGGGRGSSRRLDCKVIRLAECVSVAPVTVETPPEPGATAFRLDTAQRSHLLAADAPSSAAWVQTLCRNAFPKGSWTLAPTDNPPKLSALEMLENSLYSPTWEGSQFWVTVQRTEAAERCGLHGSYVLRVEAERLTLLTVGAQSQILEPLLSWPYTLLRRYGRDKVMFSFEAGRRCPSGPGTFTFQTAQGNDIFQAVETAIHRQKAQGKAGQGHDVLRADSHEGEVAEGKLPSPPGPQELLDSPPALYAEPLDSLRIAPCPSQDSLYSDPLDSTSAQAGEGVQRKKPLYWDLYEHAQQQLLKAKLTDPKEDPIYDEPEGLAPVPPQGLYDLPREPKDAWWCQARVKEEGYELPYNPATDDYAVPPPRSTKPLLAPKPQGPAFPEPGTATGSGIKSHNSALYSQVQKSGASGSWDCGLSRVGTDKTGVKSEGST
inactive: [1] 0.048 | [2] -0.024 | [3] -0.005 | [4] 0.064 | [5] -0.036

CSNK1E (UniProt P49674)
inactive: [1] -0.004 | [2] -0.072 | [3] -0.031 | [4] 0.031 | [5] -0.005

DDA1 (UniProt Q9BW61)
inactive: [1] 0.073 | [2] 0.024 | [3] -0.016 | [4] -0.003 | [5] 0.029

CUL1 (UniProt Q13616)
inactive: [1] 0.017 | [2] -0.027 | [3] -0.007 | [4] 0.016 | [5] -0.001

CMBL (UniProt Q96DG6)
inactive: [1] -0.01 | [2] -0.011 | [3] -0.027 | [4] -0.041 | [5] -0.078

DHRS3 (UniProt O75911)
inactive: [1] 0.073 | [2] 0.064 | [3] -0.091 | [4] 0.018 | [5] -0.004

COG7 (UniProt P83436)
inactive: [1] -0.026 | [2] 0.026 | [3] 0.01 | [4] -0.034 | [5] 0.012

DDX39A (UniProt O00148)
inactive: [1] -0.022 | [2] -0.018 | [3] 0.02 | [4] -0.016 | [5] 0

CHMP4A (UniProt H0YIN6)
inactive: [1] 0.032 | [2] 0.166 | [4] -0.222 | [5] -0.12

CHFR (UniProt Q96EP1)
inactive: [3] 0.027 | [4] -0.056

CSNK1A1 isoform 3 (UniProt P48729)
inactive: [4] 0.021

COL6A3 (UniProt P12111)
inactive: [1] -0.008 | [2] -0.04 | [4] -0.079 | [5] 0.13

CLASP1 isoform 4 (UniProt Q7Z460)
inactive: [3] 0.056

CLIP1, A0A3B3ITA2
inactive: [3] 0.035 | [5] -0.123

CNNM2 (UniProt Q9H8M5)
inactive: [3] 0.041 | [4] 0.034 | [5] 0.014

CNK3/IPCEF1 isoform 2 (UniProt G9CGD6)
inactive: [3] -0.032 | [4] 0 | [5] -0.817

CLIP1 isoform 2 (UniProt P30622)
inactive: [1] 0.11 | [2] -0.03 | [4] 0.009 | [5] -0.002

CUX1 isoform 2 (UniProt Q13948)
Chain of UniProt Q13948 (Q13948 whole entry, looked up): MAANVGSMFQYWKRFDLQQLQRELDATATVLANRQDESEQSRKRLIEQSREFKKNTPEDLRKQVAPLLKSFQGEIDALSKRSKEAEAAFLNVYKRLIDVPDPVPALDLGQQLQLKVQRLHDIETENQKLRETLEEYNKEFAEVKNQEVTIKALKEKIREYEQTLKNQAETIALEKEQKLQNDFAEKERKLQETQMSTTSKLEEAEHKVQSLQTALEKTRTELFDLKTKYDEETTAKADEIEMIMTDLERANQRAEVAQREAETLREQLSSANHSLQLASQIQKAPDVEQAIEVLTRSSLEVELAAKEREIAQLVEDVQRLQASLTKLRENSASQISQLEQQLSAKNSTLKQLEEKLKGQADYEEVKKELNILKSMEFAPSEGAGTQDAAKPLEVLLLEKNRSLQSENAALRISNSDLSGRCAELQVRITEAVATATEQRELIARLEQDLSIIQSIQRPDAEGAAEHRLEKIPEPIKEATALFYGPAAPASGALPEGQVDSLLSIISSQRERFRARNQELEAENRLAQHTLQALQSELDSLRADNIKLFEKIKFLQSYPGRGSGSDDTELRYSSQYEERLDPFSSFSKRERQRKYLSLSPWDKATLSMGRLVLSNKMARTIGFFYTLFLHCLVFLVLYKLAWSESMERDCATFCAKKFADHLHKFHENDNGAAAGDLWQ
inactive: [3] 0.03 | [4] 0.075 | [5] 0.193

CYP4V2 (UniProt Q6ZWL3)
inactive: [1] -0.119 | [2] 0.188 | [4] 0.035

CRLS1 (UniProt Q9UJA2)
inactive: [1] -0.349 | [2] 0.044 | [5] 0.065

DNM2 isoform 4 (UniProt P50570)
inactive: [4] 0.025 | [5] -0.043

DESI2 (UniProt Q9BSY9)
inactive: [3] -0.142 | [5] -0.038

CSDE1 isoform 3 (UniProt O75534)
Chain of UniProt O75534 (O75534 whole entry, looked up): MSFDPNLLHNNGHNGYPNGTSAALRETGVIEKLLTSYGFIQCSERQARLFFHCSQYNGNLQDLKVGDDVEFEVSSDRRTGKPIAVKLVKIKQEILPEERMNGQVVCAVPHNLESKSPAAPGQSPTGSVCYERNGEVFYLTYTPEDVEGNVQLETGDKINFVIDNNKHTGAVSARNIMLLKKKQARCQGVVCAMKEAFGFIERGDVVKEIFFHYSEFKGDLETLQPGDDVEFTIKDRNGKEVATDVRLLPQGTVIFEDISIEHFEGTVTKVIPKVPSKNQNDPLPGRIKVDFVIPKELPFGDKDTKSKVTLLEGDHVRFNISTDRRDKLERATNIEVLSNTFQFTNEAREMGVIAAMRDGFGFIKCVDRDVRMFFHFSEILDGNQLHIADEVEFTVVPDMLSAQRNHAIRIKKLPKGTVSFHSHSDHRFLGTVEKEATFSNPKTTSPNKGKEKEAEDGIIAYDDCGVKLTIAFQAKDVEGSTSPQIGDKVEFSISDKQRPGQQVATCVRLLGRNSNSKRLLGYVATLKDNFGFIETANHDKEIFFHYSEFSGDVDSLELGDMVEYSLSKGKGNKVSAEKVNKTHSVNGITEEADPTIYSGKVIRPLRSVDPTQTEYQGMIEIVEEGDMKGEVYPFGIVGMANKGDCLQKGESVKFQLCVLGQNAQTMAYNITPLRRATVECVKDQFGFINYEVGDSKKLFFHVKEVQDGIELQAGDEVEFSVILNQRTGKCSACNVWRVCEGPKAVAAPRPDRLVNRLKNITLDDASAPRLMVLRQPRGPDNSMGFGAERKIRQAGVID
inactive: [1] -0.18 | [2] -0.098 | [5] 0.043

DNAJC24 (UniProt Q6P3W2)
inactive: [3] 0.007 | [4] 0.024 | [5] 0.055

CPLX1 (UniProt O14810)
inactive: [3] -0.08 | [4] -0.239

DHRS13 (UniProt Q6UX07)
inactive: [1] -0.13 | [2] 0.059 | [4] -0.099

CORO7 (UniProt P57737)
inactive: [3] 0.18 | [4] 0.165 | [5] 0.164

DDR1 isoform 5 (UniProt Q08345)
inactive: [1] -0.1 | [2] 0.057 | [4] -0.09 | [5] 0.135

DAPK1 isoform 3 (UniProt P53355)
inactive: [3] 0.035 | [4] 0.013 | [5] 0.039

DALRD3 (UniProt Q5D0E6)
inactive: [3] 0.193 | [5] 0.137

DNA2 (UniProt P51530)
inactive: [3] 0.047 | [4] 0.072 | [5] 0.026

DDAH1 (UniProt O94760)
inactive: [3] 0.005 | [4] 0.15 | [5] -0.072

DHX32 (UniProt Q7L7V1)
inactive: [3] -0.086 | [5] -0.009

DCTN1 isoform 4 (UniProt Q14203)
Chain of UniProt Q14203 (Q14203 whole entry, looked up): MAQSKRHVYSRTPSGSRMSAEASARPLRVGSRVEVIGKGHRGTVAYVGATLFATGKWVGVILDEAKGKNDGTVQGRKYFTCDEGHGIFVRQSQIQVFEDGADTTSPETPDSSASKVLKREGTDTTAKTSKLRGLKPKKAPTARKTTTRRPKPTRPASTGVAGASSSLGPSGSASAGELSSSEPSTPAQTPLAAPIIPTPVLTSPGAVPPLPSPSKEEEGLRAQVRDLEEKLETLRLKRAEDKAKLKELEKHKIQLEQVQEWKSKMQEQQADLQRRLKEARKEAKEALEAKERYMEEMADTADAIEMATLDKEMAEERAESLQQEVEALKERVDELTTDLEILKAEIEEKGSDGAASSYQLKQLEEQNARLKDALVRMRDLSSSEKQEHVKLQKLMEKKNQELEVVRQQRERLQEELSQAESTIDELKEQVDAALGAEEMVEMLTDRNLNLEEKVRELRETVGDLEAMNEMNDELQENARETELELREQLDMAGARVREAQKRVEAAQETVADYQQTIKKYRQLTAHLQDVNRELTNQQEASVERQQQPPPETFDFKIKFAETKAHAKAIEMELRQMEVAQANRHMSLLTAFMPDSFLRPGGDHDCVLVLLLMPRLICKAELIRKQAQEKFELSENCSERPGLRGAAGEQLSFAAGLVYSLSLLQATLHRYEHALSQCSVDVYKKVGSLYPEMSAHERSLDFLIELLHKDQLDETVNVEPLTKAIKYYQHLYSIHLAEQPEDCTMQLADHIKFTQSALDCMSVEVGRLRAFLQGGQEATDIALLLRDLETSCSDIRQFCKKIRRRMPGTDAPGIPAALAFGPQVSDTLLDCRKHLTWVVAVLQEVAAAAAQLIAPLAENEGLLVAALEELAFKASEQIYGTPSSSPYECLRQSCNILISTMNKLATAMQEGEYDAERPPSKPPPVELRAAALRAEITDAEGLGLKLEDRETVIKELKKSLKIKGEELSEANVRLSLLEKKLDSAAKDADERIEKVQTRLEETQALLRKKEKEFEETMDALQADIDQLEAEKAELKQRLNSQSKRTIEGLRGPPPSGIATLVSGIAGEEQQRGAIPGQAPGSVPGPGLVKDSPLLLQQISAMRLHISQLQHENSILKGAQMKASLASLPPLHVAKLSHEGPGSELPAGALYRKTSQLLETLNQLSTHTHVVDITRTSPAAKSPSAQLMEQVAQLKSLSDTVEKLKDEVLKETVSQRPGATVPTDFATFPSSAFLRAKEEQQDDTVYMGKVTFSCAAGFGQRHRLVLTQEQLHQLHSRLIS
inactive: [3] 0.013 | [4] -0.13 | [5] -0.452

DIAPH1 (UniProt H9KV28)
inactive: [1] 0.009 | [2] 0.023 | [3] 0.007 | [5] -0.117

CLASP2 (UniProt O75122)
inactive: [1] 0.16 | [2] -0.248 | [3] -0.105 | [5] 0.002

COX7B (UniProt P24311)
inactive: [3] -0.031 | [4] -0.027 | [5] -0.075

DONSON (UniProt Q9NYP3)
inactive: [1] -0.043 | [2] 0.068 | [4] 0.013 | [5] -0.243

DLGAP5 isoform 3 (UniProt Q15398)
Chain of UniProt Q15398 (Q15398 whole entry, looked up): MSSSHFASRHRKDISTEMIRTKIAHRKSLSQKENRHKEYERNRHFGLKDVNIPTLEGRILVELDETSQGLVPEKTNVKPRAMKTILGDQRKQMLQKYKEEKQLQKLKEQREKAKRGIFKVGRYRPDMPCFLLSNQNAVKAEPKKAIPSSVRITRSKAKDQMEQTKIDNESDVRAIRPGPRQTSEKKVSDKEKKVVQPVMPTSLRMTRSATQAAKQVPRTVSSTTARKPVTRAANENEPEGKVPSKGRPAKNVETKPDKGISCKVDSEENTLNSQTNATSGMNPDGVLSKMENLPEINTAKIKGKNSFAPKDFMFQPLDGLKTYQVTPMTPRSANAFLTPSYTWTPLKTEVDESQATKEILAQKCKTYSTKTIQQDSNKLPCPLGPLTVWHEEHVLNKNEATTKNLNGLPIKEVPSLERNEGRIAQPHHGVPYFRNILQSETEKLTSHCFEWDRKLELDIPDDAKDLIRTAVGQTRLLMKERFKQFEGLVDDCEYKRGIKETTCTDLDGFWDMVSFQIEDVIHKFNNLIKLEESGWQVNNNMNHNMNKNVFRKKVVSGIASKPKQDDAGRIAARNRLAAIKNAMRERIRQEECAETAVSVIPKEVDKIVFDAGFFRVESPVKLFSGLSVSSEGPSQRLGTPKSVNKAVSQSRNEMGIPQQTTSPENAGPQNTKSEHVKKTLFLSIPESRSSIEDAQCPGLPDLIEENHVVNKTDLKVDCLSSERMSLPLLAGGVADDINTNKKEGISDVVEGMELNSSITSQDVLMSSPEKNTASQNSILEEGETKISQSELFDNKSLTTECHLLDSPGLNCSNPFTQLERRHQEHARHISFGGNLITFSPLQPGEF
inactive: [1] -0.167 | [2] 0.031 | [4] -0.036 | [5] 0.021

COL12A1 (UniProt Q99715)
inactive: [3] 0.08 | [4] -0.078

CYP2S1 isoform 2 (UniProt Q96SQ9)
inactive: [3] 0.033 | [4] -0.123

CSRP2 (UniProt Q16527)
Chain of UniProt Q16527 (Q16527 whole entry, looked up): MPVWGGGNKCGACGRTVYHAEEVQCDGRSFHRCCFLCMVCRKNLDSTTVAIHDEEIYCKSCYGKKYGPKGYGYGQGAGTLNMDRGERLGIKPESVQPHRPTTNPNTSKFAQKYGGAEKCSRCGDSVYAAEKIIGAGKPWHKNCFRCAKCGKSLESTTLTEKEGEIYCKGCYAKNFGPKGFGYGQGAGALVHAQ
inactive: [1] -0.031 | [2] -0.018 | [5] 0.003
